High-throughput results from PubChem BioAssay.
An excerpt weighted towards active compounds, which were near 1.6% of everything screened.
KCNQ2 pot: potentiators of rat KCNQ2 potassium channel | O88943 | 310,000 compounds, 0.54% hits | B-score at 10 µM | AID 2239 | CHO-K1 KCNQ2, FluxOR thallium flux fluorescence; active compounds read high;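 active means fluorescence ratio B-score at least 3 SD of library B-scores, with initial fluorescence B-score within 3 of them, cut at about 5.3 in these data; same plate scores as AID 2156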;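 further: B-score of peak minus minimum over baseline fluorescence ratio after K+ and Tl+ stimulus; positive B-score means potentiation of KCNQ2 with more thallium influx and brighter signal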
KCNQ2 inh: blocks the rat KCNQ2 potassium channel; O88943; CHO-K1 KCNQ2, FluxOR thallium flux, 20 min; active compounds read low; B-score at 10 µM; 310,000 compounds, 1.1% hits; AID 2156;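 active means fluorescence ratio B-score at most minus 3 library SDs, with starting brightness B-score within 2 library SDs, cut at about -5.5 in these data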
Kir21 confirm: confirmation of mouse Kir2.1 potassium channel inhibitors | shares compounds with KCNQ2 pot | Kir2.1-expressing cells, FluxOR thallium flux fluorescence; active compounds read low | Tl flux remaining, % of negative control (active compounds read low), % at 10 µM | 2,300 compounds, 41% hits | AID 2032;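 active means Primary-screen hit whose thallium flux fell at least 3 control SD below untreated wells in both duplicates, with normal baseline fluorescence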
HEK293 ctr: parental HEK293 activity in Kir2.1 inhibitor counter-screen | shares compounds with KCNQ2 pot | parental HEK293 cells, FluxOR thallium flux fluorescence; 0% = unstimulated blank wells | FluxOR signal as % of negative control (100 = no effect), % at 10 µM | 2,300 compounds, 19% hits | AID 2105;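 active means dye signal at least 3 control SD above or below untreated wells in both duplicates, raw fluorescence within 3, either direction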;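 further: percent is based on the flux ratio of peak minus minimum fluorescence over baseline F0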
CHO-K1 ctr: parental CHO-K1 activity in KCNQ2 potentiator counter-screen; shares compounds with KCNQ2 pot; parental CHO-K1 cells, FluxOR thallium flux fluorescence; zero = vehicle mean+3SD, 100% = vehicle-minus-blank window; activity increase over 3SD of controls, % at 10 µM; 1,200 compounds, 43% hits; AID 2282;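 active means signal rise of at least 3 SD above the untreated control mean, in both duplicate wells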;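 further: counter screen of KCNQ2 potentiator hits so any rise reflects channel-independent effects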
KCNQ1 sel pot: selectivity of KCNQ2 potentiators: effect on human KCNQ1; 1,200 compounds, 28% hits; CHO KCNQ1 stable, FluxOR thallium flux fluorescence; beyond 3SD, as % of vehicle-control signal; activation over 3SD threshold, % at 10 µM; AID 2283; shares compounds with KCNQ2 pot;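 active means fluorescence ratio rise of at least 3 SD of vehicle wells above their mean, in both replicate wells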
Target sequence (P51787 whole entry, looked up): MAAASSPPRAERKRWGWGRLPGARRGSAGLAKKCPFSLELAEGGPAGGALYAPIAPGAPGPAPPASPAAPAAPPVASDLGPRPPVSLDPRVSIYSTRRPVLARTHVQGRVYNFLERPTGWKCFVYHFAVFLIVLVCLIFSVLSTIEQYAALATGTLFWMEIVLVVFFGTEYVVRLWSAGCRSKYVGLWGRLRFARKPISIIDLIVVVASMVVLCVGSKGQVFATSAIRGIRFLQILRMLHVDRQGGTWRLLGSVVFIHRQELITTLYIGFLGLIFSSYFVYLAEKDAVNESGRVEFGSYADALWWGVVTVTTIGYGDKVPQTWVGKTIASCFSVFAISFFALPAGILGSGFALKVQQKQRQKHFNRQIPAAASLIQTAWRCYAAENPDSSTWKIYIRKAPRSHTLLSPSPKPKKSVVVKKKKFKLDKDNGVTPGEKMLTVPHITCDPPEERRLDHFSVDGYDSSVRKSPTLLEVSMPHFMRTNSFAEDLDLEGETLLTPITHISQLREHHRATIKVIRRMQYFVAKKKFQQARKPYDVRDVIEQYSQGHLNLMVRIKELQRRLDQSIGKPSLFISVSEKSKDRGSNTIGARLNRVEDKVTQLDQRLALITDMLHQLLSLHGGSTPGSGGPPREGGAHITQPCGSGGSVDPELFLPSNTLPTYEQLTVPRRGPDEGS
KCNQ2 pot conf: confirmation of rat KCNQ2 potassium channel potentiators | shares compounds with KCNQ2 pot | CHO-KCNQ2 cells, FluxOR thallium flux fluorescence | potentiation, less the hit threshold, % at 10 µM | 1,200 compounds, 68% hits | AID 2287;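 active means fluorescence ratio rising 3 SD or more over the vehicle control mean in both replicates, plus primary screen hit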;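 further: peak minus minimum thallium fluorescence divided by baseline after K/Tl stimulus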
Kir2-1 sel: tests whether KCNQ2 potentiators also affect mouse Kir2.1; shares compounds with KCNQ2 pot; HEK293 Kir2.1, FluxOR thallium flux fluorescence; activity over 3SD threshold, % at 10 µM; 1,200 compounds, 2% hits; AID 2345;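 active means fluorescence ratio rise of at least 3 SD above the vehicle-control mean, seen in both replicates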
KCNQ2 W236L MoA: rat KCNQ2 W236L mutant potentiation by KCNQ2 potentiators; 940 compounds, 10% hits; CHO KCNQ2-W236L, automated patch clamp current; shares compounds with KCNQ2 pot; current increase over 3SD of negative controls (%), active compounds read high, % at 25 µM;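 active means current increase at least 3 SD of the untreated controls above them in both duplicate recordings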
A number is an active result.

What do the screens show for `CCOC(=O)c1ccc(NC(=O)CSc2nc(=O)n(CCN3CCOCC3)c3c2CCC3)cc1`?
KCNQ2 pot: inactive; KCNQ2 inh: inactive

How did Cc1ccc(NC(=O)c2cccs2)cc1 do in these assays?
KCNQ2 pot: inactive; KCNQ2 inh: inactive

What do the screens show for `COc1ccc(NC(=O)c2ccco2)c2ccccc12`?
KCNQ2 inh: inactive

What do the screens show for `COc1cccc(NC(=O)c2nc(S(C)(=O)=O)ncc2Cl)c1`?
KCNQ2 inh: inactive; Kir21 confirm: 63.0%; HEK293 ctr: 64.5%

How did CCCCn1c(-c2ccncc2)nc2c1c(=O)[nH]c(=O)n2CC(C)C do in these assays?
KCNQ2 inh: inactive

Results for Cc1ccc(C2C(/C=C3/SC(=S)NC3=O)=C(c3cccs3)Oc3ccccc32)cc1 (centres undefined) ?
KCNQ2 pot: 5.8; KCNQ2 inh: inactive; Kir21 confirm: inactive; HEK293 ctr: inactive; CHO-K1 ctr: inactive; KCNQ1 sel pot: inactive; KCNQ2 pot conf: inactive; Kir2-1 sel: inactive

How did COCCCn1c(=S)[nH]c2sc3c(c2c1=O)CCCS3 do in these assays?
KCNQ2 pot: 7.2; KCNQ2 inh: inactive; Kir21 confirm: inactive; HEK293 ctr: 285%; CHO-K1 ctr: inactive; KCNQ1 sel pot: 47; KCNQ2 pot conf: 24; Kir2-1 sel: inactive; KCNQ2 W236L MoA: inactive

Results for COC(=O)c1cc([N+](=O)[O-])c(-n2cncn2)c([N+](=O)[O-])c1 ?
KCNQ2 inh: inactive; Kir21 confirm: 73%; HEK293 ctr: inactive

Results for Cc1ccc(/C=C/C(=O)NC(C)c2ccccc2)cc1 (centres undefined) ?
KCNQ2 pot: inactive; KCNQ2 inh: inactive

How did COc1ccc(CC(=O)Nc2ccccc2Oc2ccccc2)cc1 do in these assays?
KCNQ2 pot: 10; KCNQ2 inh: inactive; Kir21 confirm: inactive; HEK293 ctr: inactive; CHO-K1 ctr: inactive; KCNQ1 sel pot: inactive; KCNQ2 pot conf: 17; Kir2-1 sel: inactive; KCNQ2 W236L MoA: inactive

How did O=C(/C=C/c1ccccc1)CC(O)(c1ccccc1)C(F)(F)F (centres undefined) do in these assays?
KCNQ2 inh: inactive; Kir21 confirm: 61.5%; HEK293 ctr: inactive

Results for CCN(CC(=O)Nc1c(F)cccc1F)C(=O)c1cc(-c2cccs2)nn1-c1ccccc1 ?
KCNQ2 inh: inactive

Results for CCc1cc(-c2n[nH]c(C)c2-c2nc3ccccc3s2)c(O)cc1OCC(=O)NN ?
KCNQ2 inh: inactive

What do the screens show for `CCOC(=O)c1c(NC(=O)/C=C\C(=O)O)sc(C)c1-c1ccccc1`?
KCNQ2 pot: inactive; KCNQ2 inh: inactive

How did COc1cccc(C(=O)NCCC(=O)NCc2cc(=O)n(C)c(=O)n2C)c1 do in these assays?
KCNQ2 inh: inactive

What do the screens show for `COc1ccccc1-n1c(-c2ccccc2)c[n+]2c1CCc1ccccc1-2`?
KCNQ2 inh: inactive

What do the screens show for `O=C1CC(O)(C(F)(F)F)Oc2c1ccc1ccccc21` (centres undefined)?
KCNQ2 pot: 5.74; KCNQ2 inh: inactive; Kir21 confirm: inactive; HEK293 ctr: 248.5%; CHO-K1 ctr: inactive; KCNQ1 sel pot: 7.6; KCNQ2 pot conf: 43.6; Kir2-1 sel: inactive; KCNQ2 W236L MoA: inactive

How did CCn1cc(C(=O)NCCc2ccccc2)c(=O)c2cc(S(=O)(=O)N(C)C)ccc21 do in these assays?
KCNQ2 pot: inactive; KCNQ2 inh: inactive; Kir21 confirm: inactive; HEK293 ctr: inactive

Results for O=C(CSC1=NCCS1)NC(NC(=O)CSC1=NCCS1)c1ccccc1 ?
KCNQ2 pot: inactive; KCNQ2 inh: inactive
